Reference: PubChem BioAssay (NCI)
This is part of a sample that, as a whole, favours compounds with a hit. Of some 83,000 tested, about 20% had one in any assay.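 Plates (96-well) were seeded with cells, treated with compound at one concentration, and incubated for 48 hours before percent growth was determined.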 The source made the active and inactive calls. Rule for the calls: active = growth percent below 10; inactive = the rest.

These compounds were tested on K-562 leukemia (assay: NCI-60 one-dose screen, 48 h (100 = growth as untreated, 0 = no growth, -100 = all killed)). Settings: 10 µM unless noted.

SMILES	growth
CCC(Br)(CC)C(=O)c1ccc(OCC(=O)O)c(Cl)c1Cl	114% (inactive)
Oc1c(CNCCNCc2cc(Cl)cc(Cc3ccccc3)c2O)cc(Cl)cc1Cc1ccccc1	13.2% (inactive)
CCc1ccc(-c2ccc(COc3ccc(CC4SC(=O)NC4=O)cc3)cc2)cc1 (stereo not given)	34.8% (inactive)
Cn1cc(-c2noc(-c3cn(C)c4ncc(F)cc34)n2)c2ccccc21	77% (inactive)
Clc1ccc2nc(-c3ccc(-c4ccc(/C=N/NC5=NCCN5)cc4)s3)cn2c1	4.14% (active)
CC(C)CCSc1nc(N)nc2nc[nH]c12	81.7% (inactive)

What follows are compounds tested on MALME-3M melanoma in the same assay as above. Settings: 10 µM unless noted.

SMILES	growth
O=C(COc1cccc(/C=C2\Oc3ccccc3C2=O)c1)c1ccc([N+](=O)[O-])cc1	108% (inactive)
CC[C@]12C=CCN3CC[C@@]4(c5ccc(OC)cc5N(C)[C@H]4[C@@](O)(C(=O)OC)[C@@H]1OC(=O)CCC(=O)N[C@H](Cc1c[nH]c4ccccc14)C(=O)OC)[C@@H]32	-68.8% [100 µM] (active)
C=C(C)[C@@H]1CC[C@]2(C(N)=O)CC[C@]3(C)[C@H](CC[C@@H]4[C@@]5(C)C/C(=C/c6cccnc6)[C@H](O)C(C)(C)[C@@H]5CC[C@]43C)[C@@H]12	5.89% [100 µM] (active)
CSc1nc2sc3cc(Cl)c(Cl)cc3n2c(=N)c1C#N	101% (inactive)
COc1ccc(/C=C2\N=C(Nc3ccccc3)N(NC(=O)c3ccccn3)C2=O)cc1	105% (inactive)
O=C(NCCCNC(=O)OCc1ccc2cccc(O)c2n1)OCc1ccc2cccc(O)c2n1	72.3% (inactive)
COc1cc(C(=O)/C=C/c2c(-c3ccc(F)cc3)nc3sccn23)cc(OC)c1OC	33.6% (inactive)
CCCCCCCCCCCCNC(=S)N/N=C/c1ccccc1O	98.9% (inactive)
CCCc1cc2cc(-n3nc(C)c4c3CC(C)(C)CC4=O)cc(NC3CCSCC3)c2c(=O)[nH]1	64.6% (inactive)
COc1ccc(-c2cc(-c3ccc(OC)c(OC)c3)nc(SCCCCCC(=O)NO)n2)cc1	19.4% (inactive)
CCC(C)[C@H](NC(=O)NC(=O)NC(=O)CI)C(=O)OC (stereo not given in full)	-44.9% (active)
CCN(CC)c1ccc(/C=C/c2ccc3cc(C)ccc3[n+]2CC)cc1	-2.01% (active)
N/C(=N\c1nc2ccccc2[nH]1)NC(=O)Cc1cccc2ccccc12	68.3% (inactive)
CC1(C)CC[C@]2(C(N)=O)CC[C@]3(C)C(=CC[C@@H]4[C@@]5(C)C/C(=C/c6ccncc6)C(=O)C(C)(C)[C@@H]5CC[C@]43C)[C@@H]2C1	-84.9% [100 µM] (active)
Cc1ccc(C2=C/C(=C/c3ccc(Br)cc3)C(=O)N2CCc2ccc(S(N)(=O)=O)cc2)cc1	93.4% (inactive)
Cc1ccc(NCCN2CCCCC2)c2c(=O)c3ccccc3sc12	22.1% (inactive)
CC1(C)CC(=O)c2c(ccc(C(=O)C[C@@H](N)CO)c2N)O1	51.2% (inactive)
CCCCC1COc2cccc3c2N1C=C/C3=C\C(=O)n1ccc2ccccc21 (stereo not given)	69.3% (inactive)
CC(C)CSc1ncnc2nc[nH]c12	104% (inactive)
CC1(C)CC[C@]2(C(=O)O)CC[C@]3(C)C(=CC[C@@H]4[C@@]5(C)C/C(=C/c6cccnc6)[C@H](O)C(C)(C)[C@@H]5CC[C@]43C)[C@@H]2C1	-30.1% [100 µM] (active)
COc1ccc(C=C2c3ccccc3-c3ccccc32)cc1	63.5% (inactive)
C#C[C@]1(O)CC[C@H]2[C@@H]3CC=C4c5nc(Nc6ccc(OC)cc6OC)sc5CC[C@]4(C)[C@H]3CC[C@@]21C	-21.8% (active)
CCOC(=O)c1nn(C2CCCCO2)c2ccc(NC(=O)CSc3nc4ccccc4c(=O)[nH]3)cc12 (stereo not given)	103% (inactive)
O=c1[nH]cnc2c1ccn2C1OC(CO)C(O)C1O (stereo not given)	81.3% (inactive)
CCOC(=O)C(=Cc1ccccc1[N+](=O)[O-])C(=O)OCC	67.3% (inactive)
Cc1cc(C)c(S(=O)(=O)/N=c2/n(-c3ccccc3)nc3n2CCN3C2=NCCN2)c(C)c1	50.7% (inactive)
COC(=O)c1cc2c(=O)[nH]cc3c2c(n1)CCC3	99.3% (inactive)
Cn1cc(-c2noc(C(=O)c3cn(C)c4ncccc34)n2)c2ccccc21	72.5% (inactive)
O=c1cc(-c2ccccc2)oc2cc(OCc3cn(Cc4ccc(F)cc4)nn3)cc(O)c12	6.44% [100 µM] (active)
